# This is part of a sample that, as a whole, favours compounds with a hit. Of some 79,000 tested, about 15% had one in any assay. Unmarked numbers belong to inactive results. Active and inactive are the calls of the source. Cut-off read from the data, not from the text of the source: active = growth inhibition above about 70%; inactive = the rest.
# Columns and labels:
# [1] = NCI Yeast Anticancer Drug Screen. Data for the rad50 strain (AID 155);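 note: 0% = growth of vehicle-only cultures of the same strain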; conditions: S. cerevisiae rad50 strain growth inhibition, stronger effect = higher value
# Procedure, shortened: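 Cells are treated with compound, grown, and their growth is then scored against vehicle-only cultures of the same repair-deficient yeast strain.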
# [2] = NCI Yeast Anticancer Drug Screen. Data for the mec2-1 strain (AID 157); conditions: S. cerevisiae mec2-1 strain, stronger effect = higher value
# Procedure, shortened: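 Cells of the genetically defined mec2-1 yeast strain are incubated with test compound. Inhibition of growth is calculated against vehicle-treated controls.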
# [3] = NCI Yeast Anticancer Drug Screen. Data for the sgs1 mgt1 strain (AID 161);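 note: 0% = growth of cultures given vehicle only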; conditions: S. cerevisiae sgs1 mgt1 strain, stronger effect = higher value
# Procedure, shortened: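 Read-out: growth inhibition vs vehicle controls. Cells: mutant yeast strain deficient in DNA damage repair.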
# [4] = NCI Yeast Anticancer Drug Screen. Data for the cln2 rad14 strain (AID 165);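 note: 0% = growth equal to vehicle treated cultures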; conditions: S. cerevisiae cln2 rad14 strain, stronger effect = higher value
# Procedure, shortened: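 The screen exposed genetically defined yeast (cln2 rad14) to test compounds and scored growth inhibition relative to vehicle-treated controls.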
# [5] = NCI Yeast Anticancer Drug Screen. Data for the mlh1 rad18 strain (AID 175); conditions: S. cerevisiae mlh1 rad18 strain growth inhibition, stronger effect = higher value
# Procedure, shortened: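 Compound-treated yeast growth, normalised to vehicle controls. Strain bears defined DNA repair mutations.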
# [6] = NCI Yeast Anticancer Drug Screen. Data for the bub3 strain (AID 167); conditions: S. cerevisiae bub3 mutant strain, stronger effect = higher value
# Procedure, shortened: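 Part of a panel of yeast mutants defective in DNA damage repair or cell cycle regulation. Each strain is grown with compound, and inhibition is calculated relative to solvent-treated cultures.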
# [7] = at 5.0 µM (retest, dose inferred, filed as 0.5)
# [8] = at 50.0 µM (retest, dose inferred, filed as 5.0)
Compound,"growth inhibition [1, 7]","growth inhibition [1, 8]",growth inhibition ([1]; at 50.0 µM),"growth inhibition [2, 7]","growth inhibition [2, 8]",growth inhibition ([2]; at 50.0 µM),"growth inhibition [3, 7]","growth inhibition [3, 8]",growth inhibition ([3]; at 50.0 µM),"growth inhibition [4, 7]","growth inhibition [4, 8]",growth inhibition ([4]; at 50.0 µM),"growth inhibition [5, 7]","growth inhibition [5, 8]",growth inhibition ([5]; at 50.0 µM),"growth inhibition [6, 7]","growth inhibition [6, 8]",growth inhibition ([6]; at 50.0 µM)
COc1ccc(CN2COc3c(cc(Cl)c4cccnc34)C2)cc1,6%,98% (active),99.5% (active),-2%,91% (active),99.6% (active),1%,98% (active),99.7% (active),4%,99% (active),99.2% (active),8%,99% (active),99.5% (active),,,
CCOP(=O)(OCC)/C(C#N)=C/c1ccc(C(F)(F)F)cc1,20%,90% (active),89.5% (active),-16%,94% (active),91.7% (active),4%,93% (active),90.9% (active),12%,95% (active),89.4% (active),3%,90% (active),86.8% (active),28%,97% (active),89.4% (active)
COC(=O)/C=C(\C)Nc1ccc(Cc2ccc(Br)cc2)cc1,-4%,98% (active),97.5% (active),-13%,99% (active),96.8% (active),-8%,99% (active),97.8% (active),0%,99% (active),92.9% (active),-4%,99% (active),98% (active),-5%,98% (active),94% (active)
CCOC(=O)C1=C(N)N(S(=O)(=O)c2ccc(C)cc2)CCC(C(=O)OC)=C1,3%,-4%,30.4%,0%,0%,31.9%,5%,-1%,82% (active),5%,-6%,-3.15%,-2%,-3%,56.1%,,,
CCCCCCCCCCCCCCCCNC(=O)/C(=C\c1ccccc1O)NC(=O)c1ccccc1,0%,6%,66.2%,-8%,-2%,35.1%,0%,14%,71.7% (active),33%,-20%,27.3%,18%,-6%,67.6%,2%,8%,73.7% (active)
Nc1cc(Cl)ccc1S,79% (active),48%,99.5% (active),99% (active),89% (active),99.5% (active),,,,25%,53%,99% (active),83% (active),75% (active),99.5% (active),31%,91% (active),99.3% (active)
O=[N+]([O-])/C(=C\c1cccs1)c1ccccc1,90% (active),98% (active),99.2% (active),92% (active),99% (active),99.7% (active),83% (active),99% (active),99.5% (active),75% (active),99% (active),99.1% (active),96% (active),99% (active),99.3% (active),90% (active),99% (active),99.5% (active)
Cc1ccccc1-n1c(N)c(-c2nc3ccccc3[nH]2)sc1=S,36%,45%,81.2% (active),22%,50%,70.7% (active),42%,57%,68.2%,37%,44%,70.4% (active),42%,61%,80.2% (active),,,
COC(=O)C12CCC(C)(C)CC1C1=CCC3C4(C)CC(O)C(O)C(C)(C(=O)OC)C4CCC3(C)C1(CO)CC2 (stereo unspecified),30%,97% (active),91.5% (active),30%,99% (active),91.7% (active),15%,99% (active),91.8% (active),39%,99% (active),91.4% (active),31%,98% (active),85.8% (active),26%,99% (active),88.8% (active)
Cc1nnc(NS(=O)(=O)c2ccc(N=Nc3cc(N=Nc4ccc(S(=O)(=O)Nc5nnc(C)s5)cc4)c4c(NC(=O)C(Cl)Cl)cccc4c3OC(=O)C(Cl)Cl)cc2)s1 (tested in a mixture with another compound),90% (active),-11%,51.8%,92% (active),24%,53.6%,89% (active),-9%,69.5%,90% (active),6%,65.8%,80% (active),-44%,79.5% (active),91% (active),-3%,58.2%
O=C(C(Cl)Cl)N(O)c1ccccc1OCc1ccccc1,10%,52%,72.2% (active),9%,73% (active),41.9%,,,,6%,27%,34.4%,56%,95% (active),89% (active),2%,67%,62.4%
COc1cc2c(cc1O)-c1c(cnn1-c1ccc([N+](=O)[O-])cc1)CCC2,7%,56%,79% (active),4%,27%,91.9% (active),,,,3%,52%,73% (active),17%,71% (active),94.8% (active),0%,3%,93.2% (active)
O=C(O)CCc1ccc2ccccc2c1,-2%,48%,62.8%,0%,38%,51.4%,1%,37%,37.7%,-4%,32%,83.2% (active),-4%,41%,88.2% (active),,,
Fc1ccc(CN2COc3c(ccc4cccnc34)C2)cc1,-5%,32%,59.4%,-2%,17%,27.1%,,,,3%,70% (active),41.2%,-1%,57%,9.45%,-5%,50%,77% (active)
C=C(CSCCCCCCCCCCCC)C(=O)O,98% (active),97% (active),98.5% (active),99% (active),98% (active),98.9% (active),,,,98% (active),96% (active),94.3% (active),99% (active),97% (active),96.7% (active),98% (active),96% (active),99.3% (active)
Cc1ccc(COCO)c(O)c1,-1%,-8%,-6.7%,0%,2%,35.8%,,,,-7%,-3%,-18.1%,-1%,-4%,-16.4%,-3%,-4%,-0.15%
Cn1c2c(c3ccccc31)CCN(CCN1CCN(c3cccc(Cl)c3)CC1)C2=O,34%,34%,88.8% (active),7%,7%,85.1% (active),1%,1%,87.8% (active),15%,15%,91.3% (active),10%,10%,80.6% (active),,,
COc1ccc(C(=O)Nc2ccccc2OC)cc1,5%,8%,3.45%,-13%,-29%,12.2%,4%,10%,15.1%,6%,17%,19.1%,18%,23%,9.5%,,,
COc1ccc(/C=C2\Sc3scc(-c4ccc([N+](=O)[O-])cc4)[n+]3C2=O)cc1OC,3%,4%,39.3%,-6%,20%,55%,-3%,11%,66%,0%,-4%,28.6%,3%,12%,65.8%,,,
Cc1ccc(NC(=S)SCc2ccc3c(c2)OCO3)cc1Cl,19%,96% (active),98.9% (active),15%,99% (active),99.5% (active),16%,98% (active),99% (active),-7%,97% (active),98.8% (active),39%,97% (active),99.2% (active),15%,99% (active),99.2% (active)

# From PubChem BioAssay (NCI)
